The assay addresses Beta-2 adrenergic receptor (Homo sapiens) (UniProt P07550). Briefly: Adrenergic beta2 receptor (ADRB2) small molecule agonists, cell-based qHTS assay (AID 1963593).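 As to activation: CHO cells stably overexpressing human ADRB2.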 The conditions noted are these: CHO-ADRB2 cells, cAMP HTRF, 30 min; series mostly up to 92.4 µM. The method in brief: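 CHO cells stably over-expressing ADRB2 were plated overnight at 37C, then dosed with compounds plus a stimulation mix containing 100uM IBMX and 25uM Ro-20-1724 for 0.5hr at room temperature. cAMP was measured by HTRF competition, 1hr.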
For orientation: In qHTS, concentration-response curves come from the screen itself.

Inconclusive results are not listed. Where a call stands in place of a potency, no number is given. A number with no mark means an inactive call. The source made the active and inactive calls. Calls follow the shape of the full dose curve.
Potency is read from the fitted curve at half-maximal effect.

Beta-2 adrenergic receptor (Homo sapiens), sequence (P07550 whole entry, looked up): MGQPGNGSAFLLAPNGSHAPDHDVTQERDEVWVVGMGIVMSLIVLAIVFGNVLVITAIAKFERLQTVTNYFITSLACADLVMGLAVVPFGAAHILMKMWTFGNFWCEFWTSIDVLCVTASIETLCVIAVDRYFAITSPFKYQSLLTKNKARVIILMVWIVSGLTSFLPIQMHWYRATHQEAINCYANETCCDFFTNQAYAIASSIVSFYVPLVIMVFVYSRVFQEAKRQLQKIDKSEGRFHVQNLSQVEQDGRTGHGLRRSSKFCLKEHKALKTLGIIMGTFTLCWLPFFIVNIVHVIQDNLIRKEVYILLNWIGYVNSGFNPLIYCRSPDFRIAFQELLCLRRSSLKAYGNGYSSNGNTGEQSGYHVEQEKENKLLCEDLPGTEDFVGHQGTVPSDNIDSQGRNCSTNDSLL

As to `COc1cc(Cl)c(OC)cc1Cl`, the Potency entry was “inactive”.

In the case of `COc1ccc2[nH]cc(CCN(C(C)C)C(C)C)c2c1`, the Potency result is “inactive”.

Regarding `O=C(O)C(Br)CBr` (centres undefined), the Potency entry is “inactive”.

On to `CC(C)O.CC(C)O.OCCN(CCO)CCO.OCCN(CCO)CCO.[Ti]`, for which the Potency entry is “inactive”.

Regarding `COc1c2c(cc3c1OCO3)CCN(C)C2`, the Potency result is “inactive”.

As to `COc1nn(C(=O)NS(=O)(=O)c2ccccc2OC(F)(F)F)c(=O)n1C`, the Potency entry is “inactive”.

On to `CCOP(=O)(OCC)Oc1cc(C)nc(C(C)C)n1`, for which the Potency result was “inactive”.

As to `Cc1ccc(C)c2ccccc12`, the Potency entry is “inactive”.

Turning to `CC[C@H](C)[C@H]1O[C@]2(C=C[C@@H]1C)C[C@@H]1C[C@@H](C/C=C(\C)[C@@H](O[C@H]3C[C@H](OC)[C@@H](O[C@H]4C[C@H](OC)[C@@H](O)[C@H](C)O4)[C@H](C)O3)[C@@H](C)/C=C/C=C3\CO[C@@H]4[C@H](O)C(C)=C[C@@H](C(=O)O1)[C@]34O)O2`, the Potency result is “inactive”.

Turning to `CCN(CC)CCc1c[nH]c2ccccc12`, the Potency entry was “inactive”.

With `SCc1ccco1`, the Potency entry is “inactive”.

With `COc1cccc([C@@]2(O)CCCC[C@@H]2CN(C)C)c1`, the Potency result is “inactive”.

Turning to `COC1CC(=C(c2cccs2)c2cccs2)C[N+](C)(C)C1` (centres undefined), the Potency entry is “inactive”.

Consider `c1coc(-c2nc3ccccc3[nH]2)c1`, for which the Potency result is “inactive”.

Take `CCOP(=S)(OCC)SCSc1ccc(Cl)cc1`: the Potency result is “inactive”.

On to `CC(C)(C)NC[C@H](O)c1ccc(O)cc1Cl`, for which the Potency is 6 nM (active).

Take `CCCN(CCC)CCc1c[nH]c2ccccc12`: the Potency entry was “inactive”.

Turning to `OC(Cn1cncn1)(c1ccc(F)cc1)c1ccccc1F` (centres undefined), the Potency result was “inactive”.

Regarding `Nc1c(Cl)c(F)nc(OCC(=O)O)c1Cl`, the Potency entry is “inactive”.

For `CN1CCC(O)(c2ccc(F)cc2)C(C(=O)c2ccc(F)cc2)C1` (centres undefined), the Potency result is “inactive”.

Take `CCCN1CCC[C@@H]2Cc3nc(N)ncc3C[C@H]21`: the Potency result is “inactive”.

On to `CC(C)CCCCCCCOC(=O)c1ccccc1C(=O)OCCCCCCCC(C)C`, for which the Potency result was “inactive”.

In the case of `COc1ccc2c(c1OC)C(=O)O[C@H]2[C@@H]1c2cc3c(cc2CCN1C)OCO3`, the Potency entry was “inactive”.

Turning to `CN(C)CCc1c[nH]c2ccccc12`, the Potency entry is “inactive”.

Consider `Cn1sc(Cl)cc1=O`, for which the Potency result was “inactive”.

With `CCS(=O)(=O)c1cccnc1S(=O)(=O)NC(=O)Nc1nc(OC)cc(OC)n1`, the Potency entry is “inactive”.

On to `c1ccc(OCC2CO2)cc1` (centres undefined), for which the Potency result is “inactive”.

`O=C=Nc1ccc(Cl)cc1`: the Potency entry is “inactive”.

Turning to `CCCN(CC)CC1COC2(CCC(C(C)(C)C)CC2)O1` (centres undefined), the Potency result was “inactive”.

In the case of `CCCCCC[N+](=O)[O-]`, the Potency entry was “inactive”.

Turning to `NC(=O)CI`, the Potency result was “inactive”.

For `CC1CCCCC1NC(=O)Nc1ccccc1` (centres undefined), the Potency result was “inactive”.

For `Cc1cc(=O)[nH]o1`, the Potency entry was “inactive”.

As to `CC1=C(C(=O)O)N2C(=O)[C@@H](N)[C@H]2SC1`, the activation was 0.75% [at 19 µM].

For `O=c1c(C2CC(c3ccc(-c4ccc(Br)cc4)cc3)Cc3ccccc32)c(O)sc2ccccc12` (centres undefined), the Potency entry was “inactive”.

Take `Clc1ccc(CO/N=C(\Cn2ccnc2)c2ccc(Cl)cc2Cl)c(Cl)c1`: the Potency entry is “inactive”.

As for `CC(C)COP(=O)(OCC(C)C)OCC(C)C`, the Potency entry was “inactive”.

Regarding `CCC[N+](CCC)(CCC)CCC`, the Potency entry is “inactive”.

As to `CSCCCN=C=S`, the Potency result was “inactive”.

`N=C(N)[Se]`: the Potency result is “inactive”.

Consider `CC1N=C(N)OC1c1ccccc1` (centres undefined), for which the Potency entry was “inactive”.

Consider `BrCCCCCCBr`, for which the Potency result was “inactive”.

`C[C@H]1CC[C@@H]2[C@@H](C)[C@H]3[C@H](C[C@H]4[C@@H]5CC=C6CC(O[C@@H]7O[C@H](CO)[C@H](O)[C@H](O[C@@H]8O[C@H](CO)[C@@H](O)[C@H](O)[C@H]8O)[C@H]7O[C@H]7O[C@@H](C)[C@H](O)[C@@H](O)[C@H]7O)CC[C@]6(C)[C@H]5CC[C@]34C)N2C1` (some centres undefined): the Potency result was “inactive”.

Take `O=C(NC(=O)c1c(F)cccc1F)Nc1ccc(Oc2ccc(C(F)(F)F)cc2Cl)cc1F`: the Potency result is “inactive”.
